From PubChem
Sampled rows, rich in hits. Any-hit rate of the full collection: about 2.6%.
CRFBP-R2 agonist – agonists of human CRF-binding protein/CRF-R2 receptor complex; activation, % at 13.2 µM; HEK293 CRF-R2/CRF-BP, calcium dye fluorescence (FLIPR); percent of saturating CRF peptide response; 0.46% of 350,000 active; AID 588473;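 active means activation of at least 50%, plus an integration ratio under a set limit after plate pattern correction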;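 further: plate controls were neutral control wells without compound for no effect and CRF at EC100 for full effect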
CRFBP-R2 block – CRF-BP/CRF-R2 complex antagonism; HEK293 CRF-R2/CRF-BP, CRF-induced calcium fluorescence; inhibition, % at 11.8 µM; 0.59% of 350,000 active; AID 588475;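 active means inhibition of the ligand-induced calcium signal above about 50% at the single tested concentration, limit read from the data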
IDE cell activ – boosts human insulin-degrading enzyme activity in HEK cells; P14735; FAbeta-B cleavage, fluorescence polarization; 0% vehicle, 100% cell-free pure enzyme wells; activation, % at 5.96 µM; 0.073% of 340,000 active; AID 493087;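 active means activation above the mean of all tested compounds plus 3 SD, set per screening campaign, cut at about 17% in these data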
Target sequence (P14735 whole entry, looked up): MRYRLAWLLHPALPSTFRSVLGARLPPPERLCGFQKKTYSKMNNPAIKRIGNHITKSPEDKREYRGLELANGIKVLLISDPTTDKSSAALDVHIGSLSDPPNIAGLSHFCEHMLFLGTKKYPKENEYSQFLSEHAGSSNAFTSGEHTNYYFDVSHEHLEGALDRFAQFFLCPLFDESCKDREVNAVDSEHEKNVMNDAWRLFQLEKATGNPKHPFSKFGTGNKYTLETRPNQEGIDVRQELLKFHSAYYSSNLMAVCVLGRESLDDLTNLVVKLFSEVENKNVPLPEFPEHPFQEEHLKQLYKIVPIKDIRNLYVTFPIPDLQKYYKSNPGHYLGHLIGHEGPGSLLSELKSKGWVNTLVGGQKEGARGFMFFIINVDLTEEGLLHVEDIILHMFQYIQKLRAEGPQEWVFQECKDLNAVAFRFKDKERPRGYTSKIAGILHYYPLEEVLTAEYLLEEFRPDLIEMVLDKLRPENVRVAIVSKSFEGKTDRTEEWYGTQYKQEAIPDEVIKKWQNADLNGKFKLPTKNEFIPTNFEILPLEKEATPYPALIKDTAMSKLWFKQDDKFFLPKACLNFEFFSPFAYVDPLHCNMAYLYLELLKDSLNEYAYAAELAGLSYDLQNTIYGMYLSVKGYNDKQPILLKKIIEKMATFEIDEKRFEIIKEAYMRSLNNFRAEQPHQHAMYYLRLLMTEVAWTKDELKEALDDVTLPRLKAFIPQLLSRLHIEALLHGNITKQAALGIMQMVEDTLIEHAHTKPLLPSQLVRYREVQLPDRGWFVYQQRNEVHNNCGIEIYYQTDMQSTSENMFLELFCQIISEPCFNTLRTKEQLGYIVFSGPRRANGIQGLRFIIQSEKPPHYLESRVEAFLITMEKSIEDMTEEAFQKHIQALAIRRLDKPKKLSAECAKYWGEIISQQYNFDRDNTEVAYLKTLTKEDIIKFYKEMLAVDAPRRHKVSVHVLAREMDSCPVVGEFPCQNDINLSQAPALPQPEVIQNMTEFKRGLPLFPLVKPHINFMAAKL
IDE inh – inhibitors of human insulin-degrading enzyme in cells | P14735 | inhibition, % at 5.59 µM | HEK cells, FAbetaB cleavage, fluorescence polarization | AID 434962 | 0.41% of 320,000 active;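 active means percent inhibition above the average of all tested compounds plus 3 SD, set per screening campaign, cut at about 16% in these data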;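 further: IDE supplied by intact live HEK cells; FP after avidin binding of uncleaved biotin substrate so inhibition keeps polarization high; 0% = DMSO wells and 100% = 60 µM reference IDE inhibitor Ii1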
TPT1 inhibitor – C. albicans TPT1 enzyme inhibition; 0.81% of 300,000 active; AID 1962; recombinant caTPT1, FP RNA substrate dephosphorylation; inhibition, % at 5 µM;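 active means inhibition above the mean of all tested compounds plus 3 SD, set per screening campaign, cut at about 24% in these data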;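 further: plate controls were DMSO alone for no effect and ferristatin control at 100 nM for full effect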
Myeloid diff MLP – myeloid differentiation induction | ER-HoxA9 myeloid progenitors, lysozyme-GFP differentiation, flow cytometry | calls only at 10 µM | 1% of 360,000 active | AID 624256;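 active means normalized GFP-positive differentiation at or above the plate's own cutoff, the solvent-only control mean plus 3 SD; inconclusive means no clear call, values can overlap the other calls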;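 further: cells exposed to compound for four days before flow analysis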
* marks the source's active call; other numbers are inactive results; i = inactive; ? = inconclusive; · = no result given; + = active, no number.

SMILES	CRFBP-R2 agonist	CRFBP-R2 block	IDE cell activ	IDE inh	TPT1 inhibitor	Myeloid diff MLP
Cc1ccc(-c2c[n+](CC(=O)Nc3nc(-c4ccc(F)cc4)cs3)c3n2CCC3)cc1	-1	63*	0	10	-1	i
Cc1cc(C(C2C(=O)CC(C)(C)CC2=O)C2C(=O)CC(C)(C)CC2=O)cc(C)c1OC(F)F	59*	27	-5	5	-3	i
Cc1ccc(OC/C(=N\O)C(C)(C)C)c([N+](=O)[O-])c1	2	7	1	2	-6	i
C#CCOCCOCCOCCNc1nc(N2CCN(C(=O)[C@H]([C@@H](C)CC)n3cc(CCCN=C(N)N)nn3)CC2)nc(N2CCN(C(=O)[C@H]([C@@H](C)CC)n3cc(CCC(=O)O)nn3)CC2)n1	8	32	3	·	·	i
CC(=O)c1ccc(Oc2ccc(C(C)=O)cc2)cc1	7	10	-2	12	1	i
Cn1c(COc2ccc([N+](=O)[O-])cc2)nnc1SCC(N)=O	-2	-4	5	4	2	i
Cn1c(=O)cc(SCC(=O)NCCN2CCN(c3ccccc3F)CC2)c2cc(Cl)ccc21	0	15	-2	2	-2	i
COc1ccc(/C=N/NC(=O)c2cccc(NC(=O)c3ccc(Cl)cc3)c2)c(OC)c1	-1	-1	2	-3	-1	+
COc1ccc([C@H]2CC(=O)C=C(c3cc(OC)ccc3OC)C2)cc1	-1	7	5	0	·	+
COc1cc2c3nnc(-c4ccc(F)cc4)c-3cn(Cc3ccccc3)c2cc1OC	-4	4	-5	7	10	+
CC(=O)NCc1nc2ccccc2n1Cc1ccccc1F	-2	-11	4	2	-2	i
Cc1ccc(S(=O)(=O)OCCC2=CC(=O)CCN2Cc2ccccc2)cc1	-2	-3	21*	2	·	i
COc1ccc(CNCCS(=O)(=O)NCc2ccc(OC)cc2)cc1	-4	6	-1	·	·	i
Cc1ccccc1NC(=O)COC(=O)c1ccc(S(=O)(=O)N2CCCC2)cc1	2	-14	-7	-5	·	+
Cc1ccc(S(=O)(=O)Nc2ccc3ccccc3c2[N+](=O)[O-])cc1	-9	90*	3	·	·	i
O=C(COC(=O)CC1c2ccccc2CCN1S(=O)(=O)c1ccc(F)cc1)Nc1ccccc1 (centres undefined)	7	57*	3	7	-8	i
Cc1ccc(Nc2ccc(C(=O)O)cc2N)cc1	-4	56*	·	0	2	·
CC[C@H](C)/C=C(C)/C=C/c1cc2c(cn1)C(=O)[C@@](C)(OC(C)=O)C(O)=C2Cl	·	·	·	·	·	i
O=C(CN1CCCCC1)c1c[nH]c2ccccc12	-1	11	2	2	-3	i
COc1ccccc1C(=O)NCC(=O)NNc1ncnc(N)c1[N+](=O)[O-]	·	·	·	2	-3	·
Cc1nnc(SCc2nc3scc(-c4ccccc4)c3c(=O)[nH]2)s1	0	10	1	1	14	i
CSc1ccc(-c2cc(=O)c3ccccc3o2)cc1	-2	-36	1	1	7	i
ON=C1c2ccccc2-c2ccccc21	0	8	-7	8	-4	i
COc1ccc(-c2oc3ccc(-c4cc(OC)c(OC)c(OC)c4)cc3c2-c2ccc(OC)cc2)cc1	-1	6	·	1	0	·
Cn1c2ccccc2c(=O)c2ccc(NCCc3cccs3)cc21	0	4	1	1	·	+
SMILES	CRFBP-R2 agonist	CRFBP-R2 block	IDE cell activ	IDE inh	TPT1 inhibitor	Myeloid diff MLP
COc1ccc(CNC(=O)CN(C(=O)CCC(=O)Nc2nccs2)c2cccc(C)c2)cc1	-1	-5	3	1	2	i
COc1ccc2c(c1)c(C(=O)O)c(C)n2-c1ccc(Cl)cc1	3	106*	5	5	-2	i
CCOc1cc(C)ccc1OCc1nnc(SCC(=O)c2cccc([N+](=O)[O-])c2)n1C	-1	56*	6	-2	4	i
Cc1c(NC(=O)Nc2ccccc2Cl)c(=O)n(-c2ccccc2)n1C	-3	8	7	2	-2	i
COc1ccc(/C=N/NC(=O)CNC(=O)c2ccncc2)cc1	-2	11	1	-3	-4	i
Cc1cccc(CSC(Nc2ccc(F)cc2)=C(C#N)C#N)c1	73*	67*	4	-2	-2	i
O=C(c1cncc(Br)c1)N1CCN(S(=O)(=O)c2ccc3ccccc3c2)CC1	0	1	0	-2	·	i
Cc1nnc(SCC(=O)N(C)Cc2ccccc2)[nH]c1=O	0	88*	0	9	1	i
